In all, about 16,000 sequences were measured (“rpm ratio (pull-down/input)”: median about 0.5, highest 2% from about 5.5 on). The entries come from a sample that favours the highest values as a whole.

For this assay, the target named is T1, MBP-FoxP3dN (Mus musculus, UniProt Q99JB6 188-423).
T1 sequence: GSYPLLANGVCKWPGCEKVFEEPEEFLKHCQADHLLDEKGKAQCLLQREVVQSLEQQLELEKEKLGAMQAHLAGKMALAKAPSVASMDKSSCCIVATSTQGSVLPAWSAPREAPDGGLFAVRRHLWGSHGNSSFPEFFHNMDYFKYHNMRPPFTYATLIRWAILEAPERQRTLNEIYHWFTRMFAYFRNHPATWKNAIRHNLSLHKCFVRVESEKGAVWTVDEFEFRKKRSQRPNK
Briefly: PD-seq (MBP pull-down with sequencing); 20 mM Tris-HCl pH 7.5, 100 mM NaCl, 1.5 mM MgCl2, 0.4 uM protein, 0.1 uM dsDNA library, 30 min, room temperature, amylose pull-down; high values mean tight binding. The following applies: protein: recombinant; tags: His6-MBP; chain copies: 2; dsDNA, one strand shown. The essentials:
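Binding is the reads-per-million enrichment of pull-down relative to input, pooled across replicates. For this, 0.4 µM His6-MBP-tagged mouse FoxP3 or FoxP1 fragment lacking the N-terminus, made in E. coli, was incubated with 0.1 µM Klenow-filled double-stranded degenerate DNA library for 30 min at room temperature in Tris pH 7.5 buffer with NaCl and MgCl2. Complexes bound to amylose resin were washed three times before proteinase K released the DNA for PCR barcoding and Illumina sequencing.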
For “GATGATTGTTCTCCCAGCTGATGAATTTCTGTCCTCGAGTAAACAAATTTTCCTAATCTTTCTGTTCAAGCGCCATCTAC”, the binding signal is 0.313 RPM ratio (pull-down/input). “GATGATTGTTCTCCCAGCTGATGAATTAGTAAATTCGAGTAAACAAATTTTCCTAATCTTTCTGTTCAAGCGCCATCTAC”: the binding signal is 0.68 RPM ratio (pull-down/input). As for “GATGATTGTTCTCCCAGCTGATGAATTATGGCATTCGAGTAAACAAATTTTCCTAATCTTTCTGTTCAAGCGCCATCTAC”, the binding signal is 5.55 RPM ratio (pull-down/input). As to “GATGATTGTTCTCCCAGCTGATGAATTGGAAGCCTCGAGTAAACAAATTTTCCTAATCTTTCTGTTCAAGCGCCATCTAC”, the binding signal is 0.359 RPM ratio (pull-down/input). “GATGATTGTTCTCCCAGCTGATGAATTTTGTGCTTCGAGTAAACAAATTTTCCTAATCTTTCTGTTCAAGCGCCATCTAC”: the binding signal is 1.87 RPM ratio (pull-down/input). In the case of “GATGATTGTTCTCCCAGCTGATGAATTAGGCCTCTCGAGTAAACAAATTTTCCTAATCTTTCTGTTCAAGCGCCATCTAC”, the binding signal was 5.5 RPM ratio (pull-down/input). In the case of “GATGATTGTTCTCCCAGCTGATGAATTTTTGTTGTCGAGTAAACAAATTTTCCTAATCTTTCTGTTCAAGCGCCATCTAC” it was 3.24 RPM ratio (pull-down/input). On to “GATGATTGTTCTCCCAGCTGATGAATTGAGCGCCTCGAGTAAACAAATTTTCCTAATCTTTCTGTTCAAGCGCCATCTAC”, for which the binding signal is 1.18 RPM ratio (pull-down/input). In the case of “GATGATTGTTCTCCCAGCTGATGAATTTTGCATCTCGAGTAAACAAATTTTCCTAATCTTTCTGTTCAAGCGCCATCTAC” it was 7.18 RPM ratio (pull-down/input); in that of “GATGATTGTTCTCCCAGCTGATGAATTTGTAGTATCGAGTAAACAAATTTTCCTAATCTTTCTGTTCAAGCGCCATCTAC”, 5.7 RPM ratio (pull-down/input); in that of “GATGATTGTTCTCCCAGCTGATGAATTTTTTGGCTCGAGTAAACAAATTTTCCTAATCTTTCTGTTCAAGCGCCATCTAC”, 0.204 RPM ratio (pull-down/input). Consider “GATGATTGTTCTCCCAGCTGATGAATTTTATTAGTCGAGTAAACAAATTTTCCTAATCTTTCTGTTCAAGCGCCATCTAC”, for which the binding signal is 4.27 RPM ratio (pull-down/input). As to “GATGATTGTTCTCCCAGCTGATGAATTCGTGTATTCGAGTAAACAAATTTTCCTAATCTTTCTGTTCAAGCGCCATCTAC”, the binding signal is 2.95 RPM ratio (pull-down/input). With “GATGATTGTTCTCCCAGCTGATGAATTCCGCGCCTCGAGTAAACAAATTTTCCTAATCTTTCTGTTCAAGCGCCATCTAC”, the binding signal was 1.68 RPM ratio (pull-down/input).

For “GATGATTGTTCTCCCAGCTGATGAATTCTGCAGCTCGAGTAAACAAATTTTCCTAATCTTTCTGTTCAAGCGCCATCTAC”, the binding signal was 2.66 RPM ratio (pull-down/input). Regarding “GATGATTGTTCTCCCAGCTGATGAATTTTGTTTTTCGAGTAAACAAATTTTCCTAATCTTTCTGTTCAAGCGCCATCTAC”, the binding signal is 7.43 RPM ratio (pull-down/input).

Regarding “GATGATTGTTCTCCCAGCTGATGAATTGCTATTTTCGAGTAAACAAATTTTCCTAATCTTTCTGTTCAAGCGCCATCTAC”, the binding signal was 1.47 RPM ratio (pull-down/input). As to “GATGATTGTTCTCCCAGCTGATGAATTATCGCATTCGAGTAAACAAATTTTCCTAATCTTTCTGTTCAAGCGCCATCTAC”, the binding signal is 6.64 RPM ratio (pull-down/input).

For the sequence “GATGATTGTTCTCCCAGCTGATGAATTCCAAATCTCGAGTAAACAAATTTTCCTAATCTTTCTGTTCAAGCGCCATCTAC”, the binding signal was 0.26 RPM ratio (pull-down/input).

Regarding “GATGATTGTTCTCCCAGCTGATGAATTGGTCCACTCGAGTAAACAAATTTTCCTAATCTTTCTGTTCAAGCGCCATCTAC”, the binding signal is 0.387 RPM ratio (pull-down/input).

For the sequence “GATGATTGTTCTCCCAGCTGATGAATTTTGCAACTCGAGTAAACAAATTTTCCTAATCTTTCTGTTCAAGCGCCATCTAC”, the binding signal is 6.24 RPM ratio (pull-down/input). As for “GATGATTGTTCTCCCAGCTGATGAATTGTTTTGTTCGAGTAAACAAATTTTCCTAATCTTTCTGTTCAAGCGCCATCTAC”, the binding signal was 4.09 RPM ratio (pull-down/input). In the case of “GATGATTGTTCTCCCAGCTGATGAATTACACATATCGAGTAAACAAATTTTCCTAATCTTTCTGTTCAAGCGCCATCTAC” it was 0.87 RPM ratio (pull-down/input); in that of “GATGATTGTTCTCCCAGCTGATGAATTAGCTCGCTCGAGTAAACAAATTTTCCTAATCTTTCTGTTCAAGCGCCATCTAC”, 0.272 RPM ratio (pull-down/input); in that of “GATGATTGTTCTCCCAGCTGATGAATTATTCGCATCGAGTAAACAAATTTTCCTAATCTTTCTGTTCAAGCGCCATCTAC”, 1.12 RPM ratio (pull-down/input). To “GATGATTGTTCTCCCAGCTGATGAATTGGATCCGTCGAGTAAACAAATTTTCCTAATCTTTCTGTTCAAGCGCCATCTAC” belongs 0.219 RPM ratio (pull-down/input); to “GATGATTGTTCTCCCAGCTGATGAATTCTTGAATTCGAGTAAACAAATTTTCCTAATCTTTCTGTTCAAGCGCCATCTAC”, 0.493 RPM ratio (pull-down/input).

For “GATGATTGTTCTCCCAGCTGATGAATTGACTCTCTCGAGTAAACAAATTTTCCTAATCTTTCTGTTCAAGCGCCATCTAC”, the binding signal is 0.425 RPM ratio (pull-down/input). As for “GATGATTGTTCTCCCAGCTGATGAATTATGCGTGTCGAGTAAACAAATTTTCCTAATCTTTCTGTTCAAGCGCCATCTAC”, the binding signal is 5.88 RPM ratio (pull-down/input). For the sequence “GATGATTGTTCTCCCAGCTGATGAATTGCCATTTTCGAGTAAACAAATTTTCCTAATCTTTCTGTTCAAGCGCCATCTAC”, the binding signal was 1.02 RPM ratio (pull-down/input). As to “GATGATTGTTCTCCCAGCTGATGAATTGTTTATATCGAGTAAACAAATTTTCCTAATCTTTCTGTTCAAGCGCCATCTAC”, the binding signal is 5.7 RPM ratio (pull-down/input). Take “GATGATTGTTCTCCCAGCTGATGAATTTTTGTGGTCGAGTAAACAAATTTTCCTAATCTTTCTGTTCAAGCGCCATCTAC”: the binding signal is 0.472 RPM ratio (pull-down/input). In the case of “GATGATTGTTCTCCCAGCTGATGAATTTTGGCTCTCGAGTAAACAAATTTTCCTAATCTTTCTGTTCAAGCGCCATCTAC” it was 0.475 RPM ratio (pull-down/input); in that of “GATGATTGTTCTCCCAGCTGATGAATTTTTTACTTCGAGTAAACAAATTTTCCTAATCTTTCTGTTCAAGCGCCATCTAC”, 0.261 RPM ratio (pull-down/input); in that of “GATGATTGTTCTCCCAGCTGATGAATTATGAATGTCGAGTAAACAAATTTTCCTAATCTTTCTGTTCAAGCGCCATCTAC”, 1.04 RPM ratio (pull-down/input).

These data come from article PMC12820563, “FoxP3 forms a head-to-head dimer in vivo and stabilizes its multimerization on adjacent microsatellites”.
